Sampled rows, rich in hits. Any-hit rate of the full collection: about 3.4%.
esBAF inh – SWI/SNF esBAF complex inhibition | reporter increase, % at 12.5 µM | mouse ES cells, Bmi1-luciferase knock-in reporter, 24 h; 100% = twice the neutral-well signal | hit rate 2% among 350,000; in the data active means activation above about 40%; inconclusive means no clear call, values can overlap the other calls;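 further: 0% = median of the plate's neutral control wells and 100% = double that signal; a rise in the Bmi1 reporter signal indicates esBAF inhibition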
Wnt act – activators of Wnt/beta-catenin signaling | activation, % at 9.35 µM | hit rate 1.2% among 300,000 | Wnt/beta-catenin reporter cell assay, activator, plate reader | AID 743398; in the data active means activation above about 30%, passing the limit was not always enough; inconclusive means no clear call, values can overlap the other calls;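 further: 0% = neutral control wells and 100% = positive control wells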
miR122 inh – inhibitors of miR-122 in Huh7 cells | Huh7 miR-122 Renilla luciferase sensor, 48 h; neutral wells = 0, positive control = 100 | activation (reporter increase), % at 12.5 µM | hit rate 0.3% among 340,000 | AID 602342;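 active means mean replicate activation score at least 90 and every replicate individually at or above 90; inconclusive means only one of the two criteria met; inactive means neither criterion met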;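 further: higher luciferase means less miR-122 activity so hits act as miR-122 inhibitors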
MITF act – increases MITF-driven TRPM1 promoter luciferase signal | SK-MEL-5 TRPM1-promoter luciferase, 24 h; % of positive control, neutral wells = 0 | activation, % at 12.5 µM | hit rate 0.75% among 300,000 | AID 588334;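 active means mean activation of at least 80% with every replicate also reaching 80%; inconclusive means mean reaches 80% but some replicate falls short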;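 further: 0% = neutral control wells and 100% = parthenolide positive control wells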
HIV Env fusion – blocks HIV Env-driven cell-cell fusion; HeLa-JRFL Env/CEM21 cell fusion, luciferase; inhibition, % at 12.3 µM; hit rate 1.1% among 360,000;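 active means mean replicate inhibition score of at least 50 and every replicate individually at or above 50; inconclusive means only one of the two criteria met; inactive means mean below 50 and not all replicates reaching 50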;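 further: 0% = plate neutral controls and 100% = maraviroc near 300 nM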
Numbers without * were called inactive; ? = inconclusive; . = no result shown; [ ] = remark or other dose.

SMILES	esBAF inh	Wnt act	miR122 inh	MITF act	HIV Env fusion
CCN(CC)C(=O)c1ncn2c1C(=O)N[C@H](C)C2	.	-2	.	.	62*
CC(C)CC(COCc1cccc(Cl)c1)N1CCN(C(=O)c2ccc(C(F)(F)F)cc2)CCC1=O (stereo unspecified)	0	-1	0	-1	59*
Cc1cccc(/C=N/NC(=O)c2cc(Br)ccc2OCc2ccccc2)n1	0	-2	.	-20	-2
Cc1ccccc1Cn1ccc(NC(=O)c2cc3ncc(Br)cn3n2)n1	-15	0	2	-9	1
COc1cc(/C=N/NC(=O)c2cc(-c3ccco3)nc3ccccc23)cc(OC)c1O	.	-3	.	2	14
Cc1ccc(OCC(=O)c2ccc3c(c2)CCCC3)cc1C	18	6	-7	97*	.
N#C[C@@H]1[C@H](c2ccc(C3=CCCCC3)cc2)[C@H](CO)N1C(=O)CN1CCOCC1	1	.	.	.	42[16.7 µM]
CCCOc1cccc(OCC(=O)Nc2nc3ccccc3[nH]2)c1	.	-1	.	9	4
COc1cc2oc(=O)cc(-c3ccc(-c4ccc(OC(F)(F)F)cc4)cc3)c2c(OC)c1OC	14	0	-8	16	-2
CCOc1ccc2nc(NC(=O)CN3CCC(n4nnc5cc(C(F)(F)F)ccc54)CC3)sc2c1	1	-2	0	-13	50*
O=C(Nc1ccc2c(c1)OCCO2)c1ccc(Cl)c(Cl)c1	18	6	-11	62	-186
CCCNC(=O)NC[C@H]1[C@@H](c2ccc(C3=CCCC3)cc2)[C@H](CO)N1C(=O)CC	0	.	36[16.7 µM]	.	.
COc1ccc(-c2csc(Nc3ccccn3)n2)cc1OC	74*	17	3	.	-135
O=C(N=Nc1c(O)[nH]c2ccccc12)c1cccs1	.	35*	.	16	-100
COc1cc(NC(=O)CSc2nnnn2Cc2ccccc2)cc(OC)c1	.	-3	.	1	1
COc1ccc2c3c([nH]c2c1)[C@H](CO)N(C(=O)Nc1ccc(F)cc1)CC31CN(S(=O)(=O)c2cccc(C)c2)C1	.	.	.	.	-49[16.7 µM]
CCOCc1c(C(=O)OCC(=O)Nc2ccccc2C(N)=O)oc2ccccc12	-3	39*	-6	-4	.
COc1ccccc1-c1cn(CC[C@@H]2CC[C@H](NS(=O)(=O)c3ccccc3C)[C@@H](CO)O2)nn1	1	.	.	.	-1[16.7 µM]
COc1ccc(-c2cn3cc(C(F)(F)F)cc(Cl)c3n2)cc1	.	7	.	44	-319
C[C@H]1CN([C@@H](C)CO)C(=O)c2ccccc2-c2ccccc2CO[C@H]1CN(C)S(=O)(=O)c1ccccc1F	3	.	.	.	50[16.7 µM]
Cc1ccc2c(C)c(C(=O)N(C)C(C)c3ccncn3)oc2c1C (stereo unspecified)	51*	5	-2	8	-18
CCC(=O)Nc1ccc2c(c1)C(=O)N(C)[C@@H]1CC[C@H](CC(=O)NCc3ccccc3)O[C@@H]1CO2	-4	.	6[16.7 µM]	.	-2[16.7 µM]
CCOC(=O)C1=C(C)NC2=C(C(=O)CCC2)C1c1cn(Cc2ccc(Cl)cc2Cl)nc1-c1ccccc1 (stereo unspecified)	3	-10	6	-1	121*
CNC[C@@H]1Oc2ccc(NS(=O)(=O)c3ccc(C)cc3)cc2CC(=O)N([C@H](C)CO)C[C@H]1C	-1	.	2[16.7 µM]	.	.
C[C@H](CO)N1C[C@H](C)[C@H](CN(C)C(=O)Nc2ccc(F)cc2)Oc2c(NC(=O)Nc3cccc4ccccc34)cccc2C1=O	11	.	-17[16.7 µM]	.	16[16.7 µM]
SMILES	esBAF inh	Wnt act	miR122 inh	MITF act	HIV Env fusion
CCOc1ccc(N=C2NC(=O)S/C2=C\c2ccc(N(C)C)cc2)cc1	50*	.	6	.	-68
O=C(N/N=C/c1cn(-c2ccccc2)nc1-c1ccc2c(c1)OCCO2)c1ccncc1	53*	15	-9	9	-10
CCCn1c2ccccc2c2nc3ccccc3nc21	.	17	-1	11	-260
O=S(=O)(NCCc1csc(-c2cccnc2)n1)c1ccc(Cl)s1	1	-2	40	-4	122*
Cc1ccc(NC(=O)c2ccc(OC(=O)c3ccco3)cc2)cc1	54*	20	-2	121*	.
COCCNC(=O)c1cc2c(s1)-c1ccc(Cl)cc1SC2	32	43*	-4	42	-80
O=C(NC[C@@H]1N[C@@H](CO)[C@H]1c1ccc(C2=CCCCC2)cc1)c1ccccc1	-3	.	-7[16.7 µM]	.	.
C[C@H](CO)N1C[C@H](C)[C@H](CN(C)Cc2ccc(C(=O)O)cc2)Oc2ccc(NC(=O)Cc3ccccc3)cc2CC1=O	2	.	-4[16.7 µM]	.	-5[16.7 µM]
O=C(Nc1ccccn1)c1ccc(S(=O)(=O)N2CCCCCC2)cc1	?	25	.	64	-18
C/C(=N\NC(=O)c1ccoc1C)c1ccccc1	.	19	3	.	-29
Cc1ccc(-c2nc(NC(=O)CSc3nnnn3-c3ccccc3)ns2)cc1	84*	-6	-2	17	.
Cc1csc2nc(CSc3nc4ccccc4o3)cn12	44*	34*	0	?	-94
CO[C@@H]1CN(C)C(=O)c2ccc(NC(=O)Nc3ccc(Cl)cc3)cc2OC[C@H](C)N(C(=O)Nc2c(C)noc2C)C[C@H]1C	3	.	.	.	.

Assay outcomes (PubChem BioAssay)
